Results taken from PubChem BioAssay AID1159580 (chemical genetic matrix, 2015).
Hit rate of the full screen: of about 5,500 compounds, about 2,000 (36%) were called active. About 18% were inconclusive and are not listed. No stated cut-off is given here; in the data, active means normalized growth mostly below about 0.91 (no sharp cut-off); inconclusive means no clear call, values can overlap the other calls; inactive means mostly above about 0.92. The list shows a part of the results.

Assay: chemical genetic growth profiling, strain panel (AID 1159580);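 further: tested at 20 µM; growth read once vehicle control cultures reached saturation at 30 °C; 1 = growth at the plate median or of vehicle wells; lower values mean less growth of the strain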
Conditions: growth OD

Measured: normalized growth

FC(F)(F)c1cccc(N2CCNCC2)c1
inactive: S. cerevisiae deletion strains, locus YJL187C, strain SWE1, active compounds read low 0.999 | S. cerevisiae deletion strains, locus YJR043C, strain POL32, active compounds read low 1 | S. cerevisiae deletion strains, locus YJR075W, strain HOC1, active compounds read low 0.958 | S. cerevisiae deletion strains, locus YKL009W, strain mrt4, active compounds read low 1 | S. cerevisiae deletion strains, locus YKL068W, active compounds read low 0.997 | S. cerevisiae deletion strains, locus YKL085W, strain MDH1 (second series), active compounds read low 0.995 | S. cerevisiae deletion strains, locus YKL085W, strain MDH1, active compounds read low 0.995 | S. cerevisiae deletion strains, locus YKL160W, strain elf1, active compounds read low 0.988 | S. cerevisiae deletion strains, locus YKL190W, strain CNB1, active compounds read low 1.01 | S. cerevisiae deletion strains, locus YKR001C, strain vps1, active compounds read low 0.992 | S. cerevisiae deletion strains, locus YKR026C, strain gcn3, active compounds read low 1 | S. cerevisiae deletion strains, locus YKR091W, strain srl3, active compounds read low 0.997 | S. cerevisiae deletion strains, locus YLL001W, strain dnm1, active compounds read low 0.982 | S. cerevisiae deletion strains, locus YLL026W, active compounds read low 0.991 | S. cerevisiae deletion strains, locus YLL041C, strain sdh2, active compounds read low 1 | S. cerevisiae deletion strains, locus YLR027C, strain aat2, active compounds read low 0.993 | S. cerevisiae deletion strains, locus YLR039C, strain RIC1, active compounds read low 1.04 | S. cerevisiae deletion strains, locus YLR058C, strain SHM2, active compounds read low 1.01 | S. cerevisiae deletion strains, locus YLR102C, strain apc9, active compounds read low 0.984 | S. cerevisiae deletion strains, locus YLR221C, strain rsa3, active compounds read low 0.993 | S. cerevisiae deletion strains, locus YLR258W, strain gsy2, active compounds read low 0.981 | S. cerevisiae deletion strains, locus YLR262C, strain YPT6 (second series), active compounds read low 0.981 | S. cerevisiae deletion strains, locus YLR262C, strain YPT6, active compounds read low 0.991 | S. cerevisiae deletion strains, locus YLR268W, strain sec22, active compounds read low 0.993 | S. cerevisiae deletion strains, locus YLR320W, strain mms22, active compounds read low 0.968 | S. cerevisiae deletion strains, locus YLR330W, strain CHS5, active compounds read low 1 | S. cerevisiae deletion strains, locus YLR342W, strain FKS1 (second series), active compounds read low 0.937 | S. cerevisiae deletion strains, locus YLR342W, strain FKS1, active compounds read low 0.997 | S. cerevisiae deletion strains, locus YLR357W, strain rsc2, active compounds read low 0.989 | S. cerevisiae deletion strains, locus YLR370C, strain arc18, active compounds read low 1.01 | S. cerevisiae deletion strains, locus YLR371W, strain rom2, active compounds read low 0.98 | S. cerevisiae deletion strains, locus YLR384C, strain iki3, active compounds read low 0.975 | S. cerevisiae deletion strains, locus YLR418C, strain cdc73, active compounds read low 0.992 | S. cerevisiae deletion strains, locus YML016C, strain PPZ1, active compounds read low 1.01 | S. cerevisiae deletion strains, locus YML032C, strain rad52, active compounds read low 0.965 | S. cerevisiae deletion strains, locus YML120C, strain ndi1, active compounds read low 0.999 | S. cerevisiae deletion strains, locus YML124C, strain tub3, active compounds read low 0.991 | S. cerevisiae deletion strains, locus YMR058W, strain fet3, active compounds read low 1.01 | S. cerevisiae deletion strains, locus YMR078C, strain ctf18, active compounds read low 0.986 | S. cerevisiae deletion strains, locus YMR125W, strain sto1, active compounds read low 0.968 | S. cerevisiae deletion strains, locus YMR129W, active compounds read low 1.01 | S. cerevisiae deletion strains, locus YMR205C, strain PFK2, active compounds read low 0.965 | S. cerevisiae deletion strains, locus YMR223W, strain ubp8, active compounds read low 0.981 | S. cerevisiae deletion strains, locus YMR231W, strain pep5, active compounds read low 0.999 | S. cerevisiae deletion strains, locus YMR263W, strain SAP30, active compounds read low 0.999 | S. cerevisiae deletion strains, locus YMR307W, strain GAS1, active compounds read low 0.996 | S. cerevisiae deletion strains, locus YNL067W, strain RPL9B, active compounds read low 1.01 | S. cerevisiae deletion strains, locus YNL071W, strain lat1, active compounds read low 0.996 | S. cerevisiae deletion strains, locus YNL153C, strain GIM3, active compounds read low 1.01 | S. cerevisiae deletion strains, locus YNL209W, strain ssb2, active compounds read low 0.994 | S. cerevisiae deletion strains, locus YNL233W, strain BNI4, active compounds read low 1 | S. cerevisiae deletion strains, locus YNL248C, strain rpa49, active compounds read low 1 | S. cerevisiae deletion strains, locus YNL250W, strain rad50, active compounds read low 1.01 | S. cerevisiae deletion strains, locus YNL271C, strain bni1, active compounds read low 0.978 | S. cerevisiae deletion strains, locus YNL298W, strain CLA4, active compounds read low 0.992 | S. cerevisiae deletion strains, locus YNL307C, strain MCK1, active compounds read low 0.992 | S. cerevisiae deletion strains, locus YNL322C, strain KRE1 (second series), active compounds read low 0.986 | S. cerevisiae deletion strains, locus YNR049C, strain mso1, active compounds read low 1.01 | S. cerevisiae deletion strains, locus YNR052C, strain pop2, active compounds read low 0.985 | S. cerevisiae deletion strains, locus YOL006C, strain TOP1, active compounds read low 1.04 | S. cerevisiae deletion strains, locus YOL012C, strain htz1 0.923 | S. cerevisiae deletion strains, locus YOL147C, strain pex11, active compounds read low 0.989 | S. cerevisiae deletion strains, locus YOR001W, strain rrp6, active compounds read low 0.985 | S. cerevisiae deletion strains, locus YOR061W, strain CKA2, active compounds read low 1.01 | S. cerevisiae deletion strains, locus YOR069W, strain VPS5, active compounds read low 1 | S. cerevisiae deletion strains, locus YOR070C, strain gyp1, active compounds read low 0.995 | S. cerevisiae deletion strains, locus YOR080W, strain dia2, active compounds read low 0.98 | S. cerevisiae deletion strains, locus YOR083W, strain WHI5, active compounds read low 1.03 | S. cerevisiae deletion strains, locus YOR106W, strain vam3, active compounds read low 1 | S. cerevisiae deletion strains, locus YOR136W, strain idh2, active compounds read low 0.987 | S. cerevisiae deletion strains, locus YOR144C, strain elg1, active compounds read low 0.983 | S. cerevisiae deletion strains, locus YOR184W, strain ser1, active compounds read low 1.03 | S. cerevisiae deletion strains, locus YOR265W, strain rbl2, active compounds read low 0.993 | S. cerevisiae deletion strains, locus YOR270C, strain vph1, active compounds read low 1.07 | S. cerevisiae deletion strains, locus YOR290C, strain snf2, active compounds read low 0.973 | S. cerevisiae deletion strains, locus YOR316C, strain cot1, active compounds read low 0.997 | S. cerevisiae deletion strains, locus YPL051W, strain arl3, active compounds read low 0.993 | S. cerevisiae deletion strains, locus YPL055C, strain LGE1, active compounds read low 1 | S. cerevisiae deletion strains, locus YPL078C, strain atp4, active compounds read low 1.01 | S. cerevisiae deletion strains, locus YPL106C, strain sse1, active compounds read low 0.947 | S. cerevisiae deletion strains, locus YPL240C, strain hsp82, active compounds read low 0.989 | S. cerevisiae deletion strains, locus YPR119W, strain clb2, active compounds read low 0.984 | S. cerevisiae deletion strains, locus YPR141C, strain kar3, active compounds read low 0.988 | S. cerevisiae deletion strains, locus YPR163C, strain tif3, active compounds read low 0.989 | S. cerevisiae deletion strains, locus YPR167C, strain met16, active compounds read low 0.988 | S. cerevisiae deletion strains, strain wtn01, active compounds read low 0.966 | S. cerevisiae strains, strain wild type, active compounds read low 1.01
